aSyn UTR inh: 5' untranslated region of α-synuclein, MLPCN primary screen; alpha-synuclein 5'UTR reporter, inhibitor activity; hit rate 0.82% among 300,000; inhibition, % (tested at 7.5 µM); in the data active = inhibition above about 60%; inconclusive = no clear call, values can overlap the other calls;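 also: H4 neuroglioblastoma cells stably carrying SNCA 5'UTR luciferase fusion; 0% = DMSO wells and 100% = positive control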
BaF3 tox: reduces parental Ba/F3 cell viability, JAK2V617F counter-screen; CellTiter-Glo ATP luminescence; inhibition, % at 5.6 µM; hit rate 1.1% among 220,000;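 active = inhibition above a per-campaign cutoff, the mean inhibition of all tested compounds plus 3 SD, cut at about 27% in these data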;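 also: 0% = DMSO wells and 100% = JAK Inhibitor I control wells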
IEC-6 tox-1: IEC-6 cytotoxicity, counter-screen for KLF5 inhibitors | luminescence viability | inhibition, % at 5 µM | AID 1825 | hit rate 0.78% among 290,000; in the data active = inhibition above about 22%;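 also: 0% = plate median of test compound wells and 100% = cytotoxic reference compound wells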
APP transl inh: APP translation inhibition. hit rate 0.82% among 190,000. SH-SY5Y APP 5'UTR-luciferase reporter, luminescence. inhibition, % at 2 µM;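 active = inhibition above a set limit, derived from the sample mean plus 3 SD, cut at about 45% in these data; inconclusive = one replicate passes the limit while the other fails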
Ba/F3 V617F tox: loss of viability in JAK2V617F-driven Ba/F3 cells; Ba/F3 EpoR-JAK2V617F viability, ATP luminescence; inhibition, % at 5.6 µM; hit rate 1.1% among 220,000; AID 1446;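 active = inhibition above the campaign mean plus 3 SD over all tested compounds, cut at about 24% in these data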;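 also: cytokine-independent growth of Ba/F3 cells driven by EpoR plus mutant JAK2; 0% = DMSO-treated cells and 100% = JAK inhibitor I control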
KLF5 inh: suppresses KLF5 promoter-driven expression. DLD-1 KLF5 promoter-luciferase reporter, luminescence. inhibition, % at 5 µM. hit rate 0.23% among 290,000;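 active = inhibition above a per-plate limit of that plate's mean compound inhibition plus 3 SD, cut at about 60% in these data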;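 also: 0% = DMSO wells and 100% = LY294002 at 200 µM; higher means less KLF5 promoter-driven luciferase light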
KLF5 inh confirm: confirmation of KLF5 inhibitors | inhibition, % at 4 µM | DLD-1 KLF5 promoter firefly luciferase reporter, luminescence | AID 1834 | shares compounds with KLF5 inh | hit rate 79% among 610;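 active = inhibition above a set limit taken from the earlier primary screen, cut at about 63% in these data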;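 also: 0% = DMSO wells and 100% = LY294002 at 200 µM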
IEC-6 tox-2: kills rat IEC-6 cells in KLF5 counter-screen; AID 1905; IEC-6 rat intestinal cells, viability luminescence; hit rate 56% among 610; inhibition, % at 4 µM; shares compounds with KLF5 inh; in the data active = inhibition above about 23%;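 also: cells exposed to compounds for 48 hours before viability read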
The depositor's hits bear a star; u = inconclusive; x = no result shown. Only some compounds are listed: those with a hit (about 2.2% of all), similar ones and a draw of the others.

SMILES	aSyn UTR inh	BaF3 tox	IEC-6 tox-1	APP transl inh	Ba/F3 V617F tox	KLF5 inh	KLF5 inh confirm	IEC-6 tox-2
COc1ccc(OCc2cccc(C(=O)Nn3cc([N+](=O)[O-])cn3)c2)cc1	13.1	11.8	4.1	-25.1	5.9	93.4*	102.6*	5.0
CC1=Nc2cc(C(=O)NCc3ccco3)ccc2Sc2ccc(C)cc21	101.2*	80.4*	80.0*	96.3*	83.5*	68.1*	83.1*	62.3*
Cc1ccccc1-c1cnn(-c2cccc([N+](=O)[O-])c2)c1N	5.6	8.5	-3.6	-7.7	2.2	-33.0	x	x
COc1ccc(C(=O)O/N=C(\N)c2ccccc2)cc1	-82.4	x	1.6	x	x	-130.5	x	x
COc1cccc(/C=N/NC(=O)c2cc3c(OC)ccc(OC)c3[nH]2)c1O	23.4	x	12.1	x	x	87.8*	72.2*	-2.2
Cn1c(=O)c2c(nc(NCCNC(=O)c3ccco3)n2Cc2ccc(Cl)cc2Cl)n(C)c1=O	-22.2	5.5	-1.7	2.9	0.2	-11.9	x	x
CC(/C=N/NC(=O)c1ccccc1C)=C\c1ccccc1	-136.3	x	x	x	x	x	x	x
COc1ccc(/C=C(/NC(=O)c2ccccc2)C(=O)N2CCC(C)CC2)cc1	-12.0	x	-1.9	x	x	-20.8	x	x
CC(=O)Nc1ccc(Nc2nc(C)c([N+](=O)[O-])c(Nc3ccccc3)n2)cc1	u	3.0	-1.9	17.0	0.4	1.6	x	x
COc1cc(Cn2cnnn2)ccc1O	23.6	3.5	-0.2	5.9	0.0	-10.4	x	x
COc1cc(NC(=O)c2nccnc2N)cc(C(=O)Nc2cccc(C(F)(F)F)c2)c1	-5.7	x	x	x	x	x	x	x
CN=c1scc(-c2ccccc2F)n1/N=C/c1ccc[nH]1	83.1*	8.7	-4.9	55.1*	5.1	94.2*	106.4*	1.7
O=C(NCCc1ccccc1)c1ccc2c(c1)OCCO2	105.8*	x	2.5	x	x	96.9*	95.1*	-3.8
COc1ccc(Cl)cc1C(=O)Nc1nc2ccccc2[nH]1	89.1*	x	20.0	x	x	79.8*	70.3*	13.6
O=C(Nc1ccc(N2CCCCC2)cc1)c1ccccn1	113.8*	18.7	18.8	41.0	21.9	103.9*	100.3*	11.9
Cn1cccc1-c1cc(C(=O)N/N=C/c2cc(Br)ccc2O)[nH]n1	70.5*	x	12.2	x	x	65.3*	78.8*	-2.2
OC[C@H]1O[C@@H](n2cnc3c(NC4CCCC4)ncnc32)[C@H](O)[C@@H]1O	30.8	4.5	-1.5	-10.0	-3.0	-4.6	x	x
O=C(CSc1ncn[nH]1)Nc1ccccc1-c1ccccc1	-5.2	-0.6	-2.5	7.6	0.7	2.1	x	x
O=C1/C(=C/c2cccnc2)CC/C1=C\c1cccnc1	-64.5	1.1	-0.5	-13.8	-1.5	-5.6	x	x
OC(c1ccccc1)C(O)c1ccccc1 (configuration not stated)	-6.1	x	x	x	x	x	x	x
COc1cc(C(=O)N/N=C/c2cc([N+](=O)[O-])cs2)cc(OC)c1OC	50.3	77.2*	78.4*	95.1*	80.8*	78.7*	75.5*	58.8*
Cn1c2ccccc2c2cc(C(=O)N3CCOCC3)sc21	-11.5	5.8	14.7	-5.4	4.2	65.7*	44.1	16.8
COC(=O)C1=C(CN2CCCc3ccccc32)NC(=O)NC1c1ccc(F)cc1 (configuration not stated)	79.2*	4.5	-4.0	35.4	-1.5	84.5*	72.3*	7.4
CCCOc1cccc(C(=O)Nc2ccc(Br)cc2F)c1	-161.3	3.5	-2.5	-128.4	-3.1	-69.4	x	x
O=Cc1ccc(O)c2ncccc12	62.8*	53.1*	100.3*	x	7.6	81.7*	59.8	29.3*
SMILES	aSyn UTR inh	BaF3 tox	IEC-6 tox-1	APP transl inh	Ba/F3 V617F tox	KLF5 inh	KLF5 inh confirm	IEC-6 tox-2
O=[N+]([O-])c1ccc(N=Nc2c(Cl)cc(O)cc2Cl)cc1	u	94.9*	12.8	x	81.2*	33.1	58.3	22.4*
C=CCN1C(=O)C(Cc2ccc(OC)cc2)SC1=Nc1ccc(C(=O)O)cc1 (configuration not stated)	26.5	-0.7	11.4	15.1	-3.0	-22.2	x	x
O=C(NCCc1ccccc1)c1ccc2c(c1)OCCCO2	107.1*	x	2.2	x	x	100.0*	109.1*	15.3
COc1ccccc1NC(=O)NC1CCCCCCC1	x	x	-1.4	x	x	-14.2	x	x
Cc1cc(C)c2nc(NC(=O)[C@@H](NC(=O)c3cccc(S(=O)(=O)N4CCOCC4)c3)C(C)C)sc2c1	31.4	10.5	-7.1	-10.0	3.4	73.8*	100.0*	45.2*
CC(=O)c1ccc(Nc2cc(C)nc3c(C)cc(C)cc23)cc1	21.1	81.4*	73.2*	89.1*	81.1*	67.4*	78.9*	49.5*
O=C(Nc1nnc(-c2ccc(F)cc2)o1)c1cccc([N+](=O)[O-])c1	56.0	10.2	98.4*	-20.2	0.7	71.8*	27.0	17.2
COc1ccc(-c2oc3cc(O)c(OC)c(O)c3c(=O)c2OC)cc1	-45.5	x	x	x	x	x	x	x
N/C(=N\OC(=O)c1ccc2ccccc2c1)c1ccccn1	95.5*	8.5	3.4	-158.2	2.9	86.3*	-17.3	2.9
Cn1c(NC(=O)C[n+]2cc(-c3ccc(Cl)cc3)n3c2CCC3)cc(=O)n(C)c1=O	-4.7	7.4	2.9	-0.5	1.4	-38.3	x	x
Cc1ccc2c(c1)C(=O)C(=O)N2CCCOc1ccccc1	-67.5	10.0	4.4	-0.3	1.7	-13.5	x	x
CCCCCCCC[n+]1cccc2c3ccccc3ccc21	25.7	85.0*	44.7*	19.6	99.9*	81.9*	92.7*	43.4*
N#Cc1c2c(c(Nc3ccc(O)cc3)n3c1nc1ccccc13)CCC2	15.8	6.7	1.6	-19.7	4.7	-14.4	x	x
Cc1c(C)c2ccc(OCC(=O)N(C)C)c(C)c2oc1=O	-40.5	4.8	-5.2	2.9	-1.8	-27.3	x	x
O=S(=O)(c1cccs1)N1CCN(Cc2nc3ccccc3s2)CC1	-7.3	5.1	5.4	-5.4	1.6	-0.9	x	x
CC(C)(C)c1ccc(C(=O)O/N=C(\N)c2ccccc2)cc1	53.3	x	-1.2	x	x	71.3*	65.8*	7.0
O=Cc1ccc2ccc3cccnc3c2n1	11.7	x	1.6	x	x	77.8*	-3.8	-4.9
Brc1ccc2[nH]c3c(c2c1)CCC3	31.1	1.1	7.2	x	1.7	10.1	x	x
O=C(CN1C(=O)c2ccccc2S1(=O)=O)c1ccccc1Cl	100.6*	x	0.1	x	x	69.8*	46.4	-2.3
CCCCCCN1CC(O)=C(c2ccccc2)C1=N	6.9	6.7	-3.8	1.1	-3.5	-39.4	x	x
CCOC(=O)C1(Cc2ccccc2)CCN(Cc2cccn2-c2nccs2)CC1	16.6	1.9	0.6	-10.6	-0.9	-0.4	x	x
CN(C)c1ccc(/C=C(\C#N)c2ccccn2)cc1	101.5*	7.4	9.5	-95.0	3.1	68.8*	65.8*	14.9
O=C(N/N=C/c1cc(Cl)cc(Cl)c1O)c1ccncc1	23.6	-4.0	19.3	x	2.4	77.2*	35.3	7.1
CN1CCN(Cc2cc(Cl)c3cccnc3c2OC(=O)c2cccs2)CC1	-10.8	9.7	8.2	3.8	0.8	-9.0	x	x

Screening data from PubChem.
